Measured values: PubChem BioAssay AID602432 (Southern Research Specialized Biocontainment Screening …, 2012)
Measured potencies and affinities stand elsewhere. Results filed as inconclusive are left out. Activity calls are given as the source filed them. How the calls were made is not given here.

assay: HepG2 cell cytotoxicity, cytotoxicity control, set 6 (AID 602432); settings: series mostly up to 50 µM

Q: Which outcome does the source give for `COc1ccc(NC(=O)NCc2ccc(C(=O)N3CCC(c4ccccc4)CC3)cc2)cc1` here?
A: inactive

Q: For `O=C(c1ccc(CNc2c(N3CCOCC3)c(=O)c2=O)cc1)N1CCN(c2ccccc2)CC1`, which outcome is on record?
A: inactive

Q: Which outcome does the source give for `CC(C)CCNC(=O)CSc1nc2c(c(=O)[nH]1)CCCCC2` here?
A: inactive

Q: For `COC(=O)C(Cc1ccccc1)NC(=O)CSc1nc2ccccc2c(=O)[nH]1` (configuration not stated), which outcome is on record?
A: inactive

Q: For `O=C(CSc1nc2ccccc2c(=O)[nH]1)NC1CCCCC1`, which outcome is on record?
A: inactive

Q: With `O=C(NCc1ccc(C(=O)N2CCN(c3ccccc3)CC2)cc1)NC1CCCCC1` as the compound, how does the outcome read?
A: inactive

Q: With `O=C(c1ccc(CNc2c(N3CCOCC3)c(=O)c2=O)cc1)N1CCC(c2ccccc2)CC1` as the compound, how does the outcome read?
A: inactive

Q: For `O=C(CSc1nc2c(c(=O)[nH]1)CN(Cc1ccccc1)CC2)NC1CCCCC1`, which outcome is on record?
A: inactive

Q: For `COCCNC(=O)CSc1nc2ccccc2c(=O)[nH]1`, which outcome is on record?
A: inactive

Q: Which outcome does the source give for `CC(C)CCNC(=O)CSc1nc2ccccc2c(=O)[nH]1` here?
A: inactive

Q: For `O=C(CSc1nc2c(c(=O)[nH]1)CCCC2)NC1CCCCC1`, which outcome is on record?
A: inactive

Q: With `O=C(c1ccc(CNc2c(N3CCCC3)c(=O)c2=O)cc1)N1CCN(c2ccccc2)CC1` as the compound, how does the outcome read?
A: inactive

Q: For `CC1CCCN(c2c(NCc3ccc(C(=O)N4CC=C(c5ccccc5)CC4)cc3)c(=O)c2=O)C1` (configuration not stated), which outcome is on record?
A: inactive

Q: For `O=C(CSc1nc2ccccc2c(=O)[nH]1)NC1CCOCC1`, which outcome is on record?
A: inactive

Q: With `O=C(CSc1nc2c(c(=O)[nH]1)CCC2)NC1CCCCC1` as the compound, how does the outcome read?
A: inactive

Q: Which outcome does the source give for `CC(C)CCNC(=O)CSc1nc2c(c(=O)[nH]1)CCCC2` here?
A: inactive

Q: With `O=C(c1ccc(CNc2c(N3CCCC3)c(=O)c2=O)cc1)N1CCC(c2ccccc2)CC1` as the compound, how does the outcome read?
A: inactive
